Assay outcomes (PubChem BioAssay)
Marburg entry inh: inhibitors of Marburg virus binding or cell entry; Potency, µM (titrated, usually from 37.8 µM), actives largely listed as inhibitors; 300,000 compounds, 1.8% hits; Marburg virus pseudotyped entry inhibition, cell reporter; calls by dose curve; tested in HEK293 cells
LASV entry inh: inhibitors of Lassa virus binding or cell entry | Lassa virus pseudotype entry inhibition, cell reporter | Potency, µM (titrated, usually from 37.9 µM), most hits filed as inhibitors | 300,000 compounds, 1.2% hits | AID 540256; calls by dose curve; tested in HEK293 cells; note: nearly all actives have a fitted effect of over 50% in size
Pf growth 96h: P. falciparum growth inhibition at 96 hours | P. falciparum luciferase reporter growth, 96 h | Potency, µM (series often up to 28.7 µM), most hits filed as inhibitors | 320,000 compounds, 6.9% hits
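96 h incubation, 37 C, 5% CO2, of luciferase-reporter P. falciparum-infected RBCs (2% hematocrit, 0.05% parasitemia final) with test compounds; endpoint luminescence.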
Cycloheximide cs: counter-screen hit for Shiga toxin inhibitors, cycloheximide. cell reporter, cycloheximide protein synthesis inhibition counterscreen. AID 2314. 300,000 compounds, 12% hits. max response, %; in the data active = max response mostly above about 13%, no sharp cut-off; inactive = mostly below about 14%; note: read at 38.3 µM for the half of the compounds with a filed dose
Pf growth 48h: P. falciparum growth inhibition at 48 hours (one generation) | 310,000 compounds, 5.9% hits | P. falciparum luciferase growth in erythrocytes, 48 h | Potency, µM (titrated, usually from 28.7 µM), actives largely listed as inhibitors | AID 504832
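In quantitative HTS format, infected erythrocytes bearing luciferase-reporter parasites were treated for a single generation at 37 C. Luminescence after adding detection reagent served as the growth measure.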
Shiga toxin inh: blocks Shiga toxin action in Vero cells. Vero cells, Shiga toxin protein synthesis inhibition reporter. inhibition, % at 38.7 µM. 290,000 compounds, 9.2% hits; in the data active = inhibition mostly above about 28%, no sharp cut-off; inactive = mostly below about 43%
A number is an active result; 0 = inactive; ? = inconclusive; - = not tested or not shown; + = active, no number; [ ] = another dose, or the depositor's remark. Compounds with a hit are over-represented: about 19% of the library has one in this group of screens. Unless noted, calls come from the whole dose curve; as a rule, active = well fitted inhibition curve with a large enough effect; inconclusive = small, poorly fitted or top-dose-only effect, or another doubt; inactive = no such curve, though single readings can be large or run the other way.

SMILES	Marburg entry inh	LASV entry inh	Pf growth 96h	Cycloheximide cs	Pf growth 48h	Shiga toxin inh
CNC(=S)N/N=C/c1ccccc1OCC(=O)O	0	0	0	0	0	0
Cc1ccc(NC(=S)Nc2cccc(-c3n[nH]c(=S)o3)c2)cc1	?	?	0	32.4	0	40.2
CC(C(=O)Nc1ccc2c(c1)OCO2)n1cnc2c1c(=O)n(C)c(=O)n2C (stereo not drawn)	-	-	0	-	0	-
CCOC(=O)c1ccc(NC(=O)CSc2nc3c(c(=O)n2C)SC(C)C3)cc1 (stereo not drawn)	-	-	?	0	-	0
CCOC(=O)C1(Cc2ccccc2C)CCCN(C(=O)c2ccoc2)C1 (stereo not drawn)	0	?	?	44.4	?	71.2
CCS(=O)(=O)C(=C(Nc1ccc(OC)cc1)Nc1ccc(OC)cc1)S(=O)(=O)CC	0	0	0	0	0	0
CCCCCC(=O)Nc1ccc(N2CCOCC2)c(S(=O)(=O)Nc2ccc(OC)cc2)c1	0	?	?	-	15µM	-
COc1cccc(C(=O)n2c(SC)nc3cc4c(cc32)OCCO4)c1	0	0	0	17	0	0
c1ccc(SCCN2CCc3ccccc3C2)cc1	0	0	?	27	0	0
Cn1cc(C(F)(F)F)nc1-c1ccc(OCC(O)CNCCOc2ccc(O)c(C(N)=O)c2)cc1 (stereo not drawn)	?	0	?	0	9.3µM	0
CCOC(=O)Cn1nnnc1CN(Cc1cccs1)Cc1cc2cc(C)cc(C)c2[nH]c1=O	0	0	10µM	0	-	0
O=C(C1CCC(CNS(=O)(=O)c2cccc3cccnc23)CC1)N1CCCC1 (stereo not drawn)	0	0	13µM	0	0	0
Cc1cccc2cc(CN(Cc3cccs3)Cc3nnnn3Cc3ccccc3)c(=O)[nH]c12	16µM	?	0[5.75 µM]	0	?	0
CCN1C(=O)c2ccccc2S(=O)c2ccc(C(=O)NCc3ccc(C)cc3)cc21 (stereo not drawn)	0	0	-	-	-	-
CCNc1nc(NCC)n2c(SC(C(=O)Nc3cc(Cl)cc(Cl)c3)c3ccccc3)nnc2n1 (stereo not drawn)	0	0	10µM	0	0	0
Cc1ccc(N(CC(=O)NC2CCCC2)C(=O)Cn2nnc(-c3ccccc3F)n2)cc1	?	?	0	0	0	0
Cc1nc(OCc2ccccc2)c2ccccc2n1	?	?	?	0	0	0
Clc1cccc(Cl)c1Cn1cnc2c(NCc3ccco3)ncnc21	?	?	-	0	0	0
CC(=O)OCC(NC(=O)C(C)NC(=O)OC(C)(C)C)C1OC(n2ccc(=O)[nH]c2=O)C(OC(C)=O)C1OC(C)=O (stereo not drawn)	-	-	-	0	-	0
CC(C)(C)NC(=O)C(c1cccs1)N(CC1CCCO1)C(=O)c1ccc(-c2ccccc2)[nH]1 (stereo not drawn)	?	0	0	0	13µM	0
COc1cccc(C2/C(=C(/O)c3cnn(-c4ccccc4)c3C)C(=O)C(=O)N2CCN(C)C)c1 (stereo not drawn)	0	0	0	0	0	0
COc1cc2ccccc2cc1C(=O)NNC(=O)c1ccccc1O	-	-	?	0	?	0
COc1ccccc1NC(=O)C(=O)c1cn(CC(=O)N2CCCC2)c2ccccc12	-	-	0	21.8	0	0
CCC(C)NC(=O)c1ccc(CSCc2cccc(F)c2)o1 (stereo not drawn)	0	0	?	25	-	0
CC(C)COc1cccc(C(=O)Nc2cc(S(=O)(=O)N3CCOCC3)ccc2N2CCCC2)c1	0	?	-	-	-	-
SMILES	Marburg entry inh	LASV entry inh	Pf growth 96h	Cycloheximide cs	Pf growth 48h	Shiga toxin inh
O=C(O)CCc1nc2cc3ccccc3cc2[nH]1	0	0	0	0	0	0
COc1ccccc1C(=O)N1CCN(S(=O)(=O)c2ccccc2)CC1	0	0	0	0	0	0
c1ccc(SCc2nc3ccccc3[nH]2)nc1	?	0	-	26.0	0	59.8
COC(=O)/C(=C/c1ccc2c(c1)c1ccccc1n2C)NC(=O)c1ccccc1	?	?	?	0	0	0
CCCC(=O)c1ccc(N2CCOCC2)c(F)c1	?	0	0	37.5	0	67.9
O=C(COC(=O)c1ccc(S(=O)(=O)N2CCOCC2)cc1)NC1CCCCCC1	0	0	0	0	0	0
O=C(CCC1CCN(Cc2ccccc2O)CC1)NC1CC1	-	-	?	0	0	-
CC1=C(C(=O)Nc2ccccn2)C(c2ccc(Cl)cc2Cl)NC(=S)N1 (stereo not drawn)	0	0	0	35	?	111
Cc1cccc(N2CCN(C(=O)c3c(C)oc4ncnc(N5CCOCC5)c34)CC2)c1C	-	0	-	-	-	-
CCCN(C(=O)CCSc1ccc(F)cc1)c1c(N)n(Cc2ccccc2)c(=O)[nH]c1=O	0	0	4.7µM	0	12µM	0
COc1ccccc1C(=O)Nc1ccnn1C1CCN(Cc2cn(C)c3ccccc23)CC1	-	-	0	0	?	0
C=CCNC(=O)O/N=C/c1csc([N+](=O)[O-])c1	0	0	?	0	0	32.4
Cc1sc2c(c1C)CN(CCN1CCOCC1)CN2C(=O)c1ccccc1	0	0	0	19.9	0	0
c1ccc2c(c1)ncn2CCn1cnc2ccccc21	0	0	0	0	-	0
CCOc1ccc2nc(NC(=O)CSc3nnnn3C3CCCCC3)sc2c1	0	0	4.1µM	30	0	50
CCC(c1nnnn1Cc1ccco1)N1CCN(c2cc(Cl)ccc2C)CC1 (stereo not drawn)	0	0	1.5µM	0	?	0
Cn1ncc(Cl)c1C(=O)N/N=C/c1cc2c(cc1[N+](=O)[O-])OCO2	0	0	?	0	0	0
Cc1cc(C)cc(C(=O)NC(=S)Nc2ccc(-c3cc4ccccc4oc3=O)cc2)c1	?	0	0	0	0	0
Nc1nc2c(s1)CCCCCCCCCC2	?	0	?	0	0	0
CC(NC(=O)Cn1ccsc1=N)C12CC3CC(CC(C3)C1)C2 (stereo not drawn)	10µM	?	?	0	?	0
CCn1c(SCc2c(F)cccc2Cl)nnc1-c1ccco1	0	0	-	12	0	34
C=CCN1C(c2ccc(Br)cc2)=CS/C1=C(/C#N)c1nnc(N2CCOCC2)n1-c1ccccc1	?	?	?	0	?	0
Cc1ccc(N=C2NC(=O)/C(=C\c3ccc(C)s3)S2)cc1	?	?	1.7µM	0	?	0
Nc1nc(Cl)nc(N(c2ccccc2)c2ccccc2)n1	0	0	0	0	0	0
Cc1ccc(N(CC(=O)NC2CCCC2)C(=O)CCC(=O)Nc2nccs2)c(C)c1	?	0	0	0	?	0
SMILES	Marburg entry inh	LASV entry inh	Pf growth 96h	Cycloheximide cs	Pf growth 48h	Shiga toxin inh
Nc1ccc(-c2cn3cccnc3n2)cc1	0	0	0	17	0	0
Cc1c(OCc2ccccc2)c(=O)ccn1Cc1ccccc1	0	?	?	11.1	?	0
Oc1ccc2ccccc2c1/C=N/Nc1ccccc1	0	0	?	0	0	0
c1ccc(COCCCn2cc(-c3ccccc3)nn2)cc1	-	-	0	0	0	0
c1cncc(-c2noc(-c3ccc4ccccc4c3)n2)c1	-	-	0	27.2	0	101.8
CCOC(=O)C1CCCCN1Cc1ccc(OC)c(OC)c1 (stereo not drawn)	0	0	0	0	0	0
CC(=O)c1sc2nc(-c3cccs3)ccc2c1N	0	?	0	46	-	101
Cc1cccc(OCC(O)Cn2c(=N)n(CCN3CCCCC3)c3ccccc32)c1 (stereo not drawn)	0.52µM	?	2.6µM	0	2.9µM	0
Cc1nc2ccccc2c(=O)[nH]1	0	0	-	0	-	0
